Experimental data published in paper PMC7862700, “An all-to-all approach to the identification of sequence-specific readers for epigenetic DNA modifications on cytosine”.

Experiments:
Assay in all cases: DAPPL (digital affinity profiling via proximity ligation, sequencing); 10 mM Tris-HCl pH 7.5, 50 mM NaCl, 1 mM DTT, 4% glycerol, room temperature, 30 min; GST-TFs on glutathione beads, 16-mer random dsDNA library, 0.1% formaldehyde crosslink after washing; high values mean tight binding
FLI1 = molecular target: T1, FLI1 (Homo sapiens, UniProt Q01543 1-452); conditions: protein: recombinant; tags: N-terminal GST; dsDNA, one strand shown
T1 sequence: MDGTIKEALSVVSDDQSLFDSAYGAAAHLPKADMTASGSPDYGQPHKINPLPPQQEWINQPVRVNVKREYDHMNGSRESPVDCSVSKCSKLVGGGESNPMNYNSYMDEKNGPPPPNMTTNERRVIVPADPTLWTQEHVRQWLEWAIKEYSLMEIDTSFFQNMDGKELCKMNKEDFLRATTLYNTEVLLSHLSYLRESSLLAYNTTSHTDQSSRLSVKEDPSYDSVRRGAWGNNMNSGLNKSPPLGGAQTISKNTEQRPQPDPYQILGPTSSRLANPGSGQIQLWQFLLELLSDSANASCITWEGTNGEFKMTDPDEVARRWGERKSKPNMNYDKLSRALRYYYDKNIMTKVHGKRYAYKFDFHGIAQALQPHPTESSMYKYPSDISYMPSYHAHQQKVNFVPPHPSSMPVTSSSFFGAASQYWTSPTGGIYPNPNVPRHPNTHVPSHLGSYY
Summary of the method: (§1)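 The binding signal reported is, for every hexamer, its read frequency for a factor over its read frequency for the tag-only sample. Reads came from pools of yeast-expressed, GST-fused human transcription factors on glutathione beads, barcoded with DNA and mixed with that sample, which were incubated with 200 nmole of a random double-stranded 16-mer DNA library in Tris/NaCl/DTT/glycerol buffer at room temperature for 30 min. After washing, the pools were crosslinked with 0.1% formaldehyde, proximity-ligated with BsaI/T4 ligase for 1 h at 37 °C, PCR-amplified and sequenced on an Illumina NextSeq500.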

ELK1 = molecular target: T2, ELK1 (Homo sapiens, UniProt P19419 1-428); conditions: protein: recombinant; tags: N-terminal GST; dsDNA, one strand shown
T2 sequence: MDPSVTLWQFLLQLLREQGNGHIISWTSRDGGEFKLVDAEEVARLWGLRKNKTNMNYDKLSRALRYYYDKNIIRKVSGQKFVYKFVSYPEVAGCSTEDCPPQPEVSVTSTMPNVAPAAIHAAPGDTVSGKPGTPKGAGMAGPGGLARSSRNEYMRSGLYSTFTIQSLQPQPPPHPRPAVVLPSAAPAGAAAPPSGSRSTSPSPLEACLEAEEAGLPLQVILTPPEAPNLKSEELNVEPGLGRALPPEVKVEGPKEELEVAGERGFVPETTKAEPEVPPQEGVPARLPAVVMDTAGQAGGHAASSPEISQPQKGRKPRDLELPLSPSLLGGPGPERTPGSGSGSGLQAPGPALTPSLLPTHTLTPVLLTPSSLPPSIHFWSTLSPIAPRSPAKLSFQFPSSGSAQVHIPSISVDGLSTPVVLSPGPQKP
Summary of the method: as §1

GABPA = molecular target: T3, GABPA (Homo sapiens, UniProt Q06546 1-454); conditions: protein: recombinant; tags: N-terminal GST; dsDNA, one strand shown
T3 sequence: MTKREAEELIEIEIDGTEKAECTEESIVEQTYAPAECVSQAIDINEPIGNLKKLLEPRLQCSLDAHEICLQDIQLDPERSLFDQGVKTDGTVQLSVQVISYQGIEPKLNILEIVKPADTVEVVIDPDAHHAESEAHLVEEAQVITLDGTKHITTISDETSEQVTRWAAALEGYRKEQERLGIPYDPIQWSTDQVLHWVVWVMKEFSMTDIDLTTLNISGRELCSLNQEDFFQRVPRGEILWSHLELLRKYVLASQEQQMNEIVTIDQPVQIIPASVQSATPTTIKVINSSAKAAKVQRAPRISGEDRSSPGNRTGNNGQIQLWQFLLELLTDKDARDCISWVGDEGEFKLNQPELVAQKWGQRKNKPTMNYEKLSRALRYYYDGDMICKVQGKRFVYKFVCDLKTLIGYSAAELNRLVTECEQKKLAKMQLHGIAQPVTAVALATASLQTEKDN
Summary of the method: as §1

ERG = molecular target: T4, ERG (Homo sapiens, UniProt P11308 1-479); conditions: protein: recombinant; tags: N-terminal GST; dsDNA, one strand shown
T4 sequence: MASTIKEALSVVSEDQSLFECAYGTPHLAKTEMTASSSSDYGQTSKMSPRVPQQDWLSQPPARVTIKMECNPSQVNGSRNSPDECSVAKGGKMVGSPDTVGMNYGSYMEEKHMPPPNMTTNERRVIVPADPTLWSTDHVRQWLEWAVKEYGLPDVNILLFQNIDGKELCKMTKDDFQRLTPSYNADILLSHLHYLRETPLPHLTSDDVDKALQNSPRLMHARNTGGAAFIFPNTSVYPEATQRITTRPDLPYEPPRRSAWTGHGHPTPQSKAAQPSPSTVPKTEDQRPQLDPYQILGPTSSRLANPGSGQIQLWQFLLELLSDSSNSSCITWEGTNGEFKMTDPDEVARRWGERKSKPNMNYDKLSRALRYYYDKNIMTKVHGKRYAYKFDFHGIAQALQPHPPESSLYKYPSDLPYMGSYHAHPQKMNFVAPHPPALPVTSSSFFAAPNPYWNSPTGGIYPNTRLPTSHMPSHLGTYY
Summary of the method: as §1

ELF1 = ELF1 (Homo sapiens, UniProt P32519 1-619); conditions: protein: recombinant; tags: N-terminal GST; dsDNA, one strand shown
ELF1, sequence (P32519 whole entry): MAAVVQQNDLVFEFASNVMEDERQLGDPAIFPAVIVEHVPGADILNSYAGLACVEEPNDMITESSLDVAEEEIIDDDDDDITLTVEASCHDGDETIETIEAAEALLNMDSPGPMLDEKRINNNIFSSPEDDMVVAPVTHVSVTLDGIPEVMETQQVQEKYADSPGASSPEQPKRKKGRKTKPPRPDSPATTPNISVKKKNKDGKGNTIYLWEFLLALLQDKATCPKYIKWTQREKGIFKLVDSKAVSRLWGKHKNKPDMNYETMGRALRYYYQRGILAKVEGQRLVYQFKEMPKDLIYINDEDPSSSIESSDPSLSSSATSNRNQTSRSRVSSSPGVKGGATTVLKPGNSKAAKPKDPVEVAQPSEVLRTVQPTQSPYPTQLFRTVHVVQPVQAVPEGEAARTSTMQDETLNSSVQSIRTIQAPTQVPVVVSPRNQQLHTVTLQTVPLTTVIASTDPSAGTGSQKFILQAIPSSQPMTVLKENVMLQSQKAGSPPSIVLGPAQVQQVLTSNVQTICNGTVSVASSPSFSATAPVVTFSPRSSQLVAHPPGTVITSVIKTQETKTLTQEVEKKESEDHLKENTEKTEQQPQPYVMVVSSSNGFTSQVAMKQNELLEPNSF
Summary of the method: as §1

EHF = molecular target: T5, EHF (Homo sapiens, UniProt Q9NZC4 1-300); conditions: protein: recombinant; tags: N-terminal GST; dsDNA, one strand shown
T5 sequence: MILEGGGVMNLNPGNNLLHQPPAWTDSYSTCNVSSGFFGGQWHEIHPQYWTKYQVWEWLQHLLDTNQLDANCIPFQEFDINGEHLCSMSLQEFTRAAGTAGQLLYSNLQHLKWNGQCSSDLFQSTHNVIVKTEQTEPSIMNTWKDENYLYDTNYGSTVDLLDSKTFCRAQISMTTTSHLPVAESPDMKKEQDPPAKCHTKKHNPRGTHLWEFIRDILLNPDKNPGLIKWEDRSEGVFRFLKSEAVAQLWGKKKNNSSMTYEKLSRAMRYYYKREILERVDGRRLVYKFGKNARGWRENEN
Summary of the method: as §1

SPI1 = SPI1 (Homo sapiens, UniProt P17947 1-270); conditions: protein: recombinant; tags: N-terminal GST; dsDNA, one strand shown
Summary of the method: as §1

SPIB = SPIB (Homo sapiens, UniProt Q01892 1-262); conditions: protein: recombinant; tags: N-terminal GST; dsDNA, one strand shown
SPIB, sequence (Q01892 whole entry): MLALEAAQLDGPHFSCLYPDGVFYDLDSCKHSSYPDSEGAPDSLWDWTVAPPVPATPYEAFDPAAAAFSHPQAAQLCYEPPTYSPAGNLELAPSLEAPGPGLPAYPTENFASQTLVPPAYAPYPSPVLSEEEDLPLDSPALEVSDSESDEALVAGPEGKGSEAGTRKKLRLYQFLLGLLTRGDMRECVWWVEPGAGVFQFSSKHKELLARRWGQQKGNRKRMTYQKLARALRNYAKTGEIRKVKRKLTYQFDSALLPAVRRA
Summary of the method: as §1

ELK3 = molecular target: T6, ELK3 (Homo sapiens, UniProt P41970 1-407); conditions: protein: recombinant; tags: N-terminal GST; dsDNA, one strand shown
T6 sequence: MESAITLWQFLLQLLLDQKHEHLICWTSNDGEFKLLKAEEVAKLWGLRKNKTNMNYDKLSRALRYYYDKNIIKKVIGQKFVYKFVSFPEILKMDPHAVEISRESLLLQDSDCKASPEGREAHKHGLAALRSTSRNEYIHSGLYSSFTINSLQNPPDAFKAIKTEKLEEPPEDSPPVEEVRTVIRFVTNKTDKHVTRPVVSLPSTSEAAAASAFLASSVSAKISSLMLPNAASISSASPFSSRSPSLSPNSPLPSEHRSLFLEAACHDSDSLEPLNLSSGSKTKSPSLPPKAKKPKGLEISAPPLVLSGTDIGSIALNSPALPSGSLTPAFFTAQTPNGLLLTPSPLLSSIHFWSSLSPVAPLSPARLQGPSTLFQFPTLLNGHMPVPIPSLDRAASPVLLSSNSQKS
Summary of the method: as §1

FEV = molecular target: T7, FEV (Homo sapiens, UniProt Q99581 1-238); conditions: protein: recombinant; tags: N-terminal GST; dsDNA, one strand shown
T7 sequence: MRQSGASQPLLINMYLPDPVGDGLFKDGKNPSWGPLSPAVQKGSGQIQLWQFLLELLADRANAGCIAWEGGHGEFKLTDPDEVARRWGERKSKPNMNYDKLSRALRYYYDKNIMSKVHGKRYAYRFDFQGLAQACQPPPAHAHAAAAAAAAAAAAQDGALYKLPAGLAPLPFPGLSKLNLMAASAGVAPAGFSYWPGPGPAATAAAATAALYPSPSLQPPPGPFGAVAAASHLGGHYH
Summary of the method: as §1

ETV5 = ETV5 (Homo sapiens, UniProt P41161 1-510); conditions: protein: recombinant; tags: N-terminal GST; dsDNA, one strand shown
ETV5, sequence (P41161 whole entry): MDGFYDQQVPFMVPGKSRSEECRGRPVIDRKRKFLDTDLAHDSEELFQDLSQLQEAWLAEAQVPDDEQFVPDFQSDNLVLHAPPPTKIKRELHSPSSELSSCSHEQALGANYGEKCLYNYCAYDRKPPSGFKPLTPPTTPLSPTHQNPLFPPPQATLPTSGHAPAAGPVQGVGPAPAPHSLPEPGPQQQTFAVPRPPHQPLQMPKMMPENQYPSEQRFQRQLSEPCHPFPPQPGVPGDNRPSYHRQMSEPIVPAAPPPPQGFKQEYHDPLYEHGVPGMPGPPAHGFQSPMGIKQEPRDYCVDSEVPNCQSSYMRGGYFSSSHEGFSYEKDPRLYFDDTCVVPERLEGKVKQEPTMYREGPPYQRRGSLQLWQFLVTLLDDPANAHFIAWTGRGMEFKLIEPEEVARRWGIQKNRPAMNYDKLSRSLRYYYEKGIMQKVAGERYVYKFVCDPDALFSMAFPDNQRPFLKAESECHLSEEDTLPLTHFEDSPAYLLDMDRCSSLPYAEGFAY
Summary of the method: as §1

HSF1 = HSF1 (Homo sapiens, UniProt Q00613 1-529); conditions: protein: recombinant; tags: N-terminal GST; chain copies: 3; dsDNA, one strand shown
HSF1, sequence (Q00613 whole entry): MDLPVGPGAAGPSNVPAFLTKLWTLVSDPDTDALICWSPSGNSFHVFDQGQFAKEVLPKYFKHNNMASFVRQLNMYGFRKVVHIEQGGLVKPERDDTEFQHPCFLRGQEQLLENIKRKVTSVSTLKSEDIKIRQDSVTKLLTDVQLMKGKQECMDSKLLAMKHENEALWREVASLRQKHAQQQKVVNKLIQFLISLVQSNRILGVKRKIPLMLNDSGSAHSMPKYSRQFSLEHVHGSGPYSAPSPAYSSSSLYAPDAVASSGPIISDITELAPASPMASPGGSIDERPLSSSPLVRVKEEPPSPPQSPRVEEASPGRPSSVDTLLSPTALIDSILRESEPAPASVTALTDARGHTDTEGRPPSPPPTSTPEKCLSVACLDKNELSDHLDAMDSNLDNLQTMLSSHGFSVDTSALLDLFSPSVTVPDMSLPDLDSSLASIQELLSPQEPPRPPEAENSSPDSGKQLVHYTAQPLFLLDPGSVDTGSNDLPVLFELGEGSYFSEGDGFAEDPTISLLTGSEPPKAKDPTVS
Summary of the method: as §1

SPIC = molecular target: T8, SPIC (Homo sapiens, UniProt Q8N5J4 1-248); conditions: protein: recombinant; tags: N-terminal GST; dsDNA, one strand shown
T8 sequence: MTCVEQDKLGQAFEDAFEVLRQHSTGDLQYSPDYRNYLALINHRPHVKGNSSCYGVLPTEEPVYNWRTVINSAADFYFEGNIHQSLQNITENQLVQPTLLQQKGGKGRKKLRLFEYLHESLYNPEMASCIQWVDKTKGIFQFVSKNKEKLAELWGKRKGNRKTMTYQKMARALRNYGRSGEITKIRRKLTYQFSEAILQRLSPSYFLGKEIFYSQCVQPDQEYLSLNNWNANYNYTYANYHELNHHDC
Summary of the method: as §1

ELF4 = ELF4 (Homo sapiens, UniProt Q99607 1-663); conditions: protein: recombinant; tags: N-terminal GST; dsDNA, one strand shown
ELF4, sequence (Q99607 whole entry): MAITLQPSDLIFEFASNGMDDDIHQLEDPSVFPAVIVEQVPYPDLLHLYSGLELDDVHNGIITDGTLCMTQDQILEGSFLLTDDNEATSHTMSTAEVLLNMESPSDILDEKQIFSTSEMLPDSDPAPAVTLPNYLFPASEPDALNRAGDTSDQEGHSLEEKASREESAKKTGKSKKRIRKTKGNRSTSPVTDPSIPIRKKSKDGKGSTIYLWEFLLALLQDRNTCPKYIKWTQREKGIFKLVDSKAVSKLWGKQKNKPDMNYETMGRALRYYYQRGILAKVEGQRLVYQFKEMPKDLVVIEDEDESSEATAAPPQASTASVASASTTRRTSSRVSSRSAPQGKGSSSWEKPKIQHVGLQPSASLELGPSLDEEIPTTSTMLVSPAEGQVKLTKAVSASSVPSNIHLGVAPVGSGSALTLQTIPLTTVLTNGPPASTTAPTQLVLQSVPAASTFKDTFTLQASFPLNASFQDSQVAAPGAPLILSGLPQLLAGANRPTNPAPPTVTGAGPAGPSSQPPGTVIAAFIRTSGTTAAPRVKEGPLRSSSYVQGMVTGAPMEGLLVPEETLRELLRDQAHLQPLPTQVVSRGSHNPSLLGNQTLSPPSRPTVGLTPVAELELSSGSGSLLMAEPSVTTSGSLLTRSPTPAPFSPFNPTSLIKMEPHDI
Summary of the method: as §1

ELK4 = molecular target: T9, ELK4 (Homo sapiens, UniProt P28324-2 1-405); conditions: protein: recombinant; tags: N-terminal GST; dsDNA, one strand shown
T9 sequence: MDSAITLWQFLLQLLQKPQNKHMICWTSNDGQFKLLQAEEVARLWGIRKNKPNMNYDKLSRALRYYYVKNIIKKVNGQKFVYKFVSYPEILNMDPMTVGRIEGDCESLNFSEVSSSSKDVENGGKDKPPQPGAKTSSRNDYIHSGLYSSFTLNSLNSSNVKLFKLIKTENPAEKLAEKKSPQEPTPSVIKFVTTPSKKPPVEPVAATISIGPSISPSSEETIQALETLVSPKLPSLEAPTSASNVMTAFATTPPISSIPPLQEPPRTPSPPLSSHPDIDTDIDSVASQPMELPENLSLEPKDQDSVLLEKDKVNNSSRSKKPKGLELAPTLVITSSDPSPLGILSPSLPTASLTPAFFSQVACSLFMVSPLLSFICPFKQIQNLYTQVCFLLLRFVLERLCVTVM
Summary of the method: as §1

ETV2 = molecular target: T10, ETV2 (Homo sapiens, UniProt O00321 1-342); conditions: protein: recombinant; tags: N-terminal GST; dsDNA, one strand shown
T10 sequence: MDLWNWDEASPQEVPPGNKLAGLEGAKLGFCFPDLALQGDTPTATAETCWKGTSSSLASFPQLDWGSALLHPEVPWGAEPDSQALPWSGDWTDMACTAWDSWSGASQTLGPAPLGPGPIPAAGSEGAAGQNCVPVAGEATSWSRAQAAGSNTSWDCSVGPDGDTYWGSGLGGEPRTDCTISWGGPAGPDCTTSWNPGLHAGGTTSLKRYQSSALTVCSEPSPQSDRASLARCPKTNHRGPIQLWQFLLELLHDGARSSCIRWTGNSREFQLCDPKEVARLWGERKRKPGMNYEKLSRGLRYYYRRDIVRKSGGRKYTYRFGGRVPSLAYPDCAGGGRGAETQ
Summary of the method: as §1

ELF3 = molecular target: T11, ELF3 (Homo sapiens, UniProt P78545 1-371); conditions: protein: recombinant; tags: N-terminal GST; dsDNA, one strand shown
T11 sequence: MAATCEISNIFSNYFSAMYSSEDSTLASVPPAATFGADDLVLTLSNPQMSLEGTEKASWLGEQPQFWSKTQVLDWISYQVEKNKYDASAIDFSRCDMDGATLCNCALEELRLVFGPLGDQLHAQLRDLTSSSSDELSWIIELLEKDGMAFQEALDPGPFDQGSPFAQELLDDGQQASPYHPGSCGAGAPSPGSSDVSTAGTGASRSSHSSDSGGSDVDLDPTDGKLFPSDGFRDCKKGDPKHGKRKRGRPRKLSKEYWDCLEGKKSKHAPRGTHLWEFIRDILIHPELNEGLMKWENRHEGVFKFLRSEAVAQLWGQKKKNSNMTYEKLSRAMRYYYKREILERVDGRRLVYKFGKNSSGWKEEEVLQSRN
Summary of the method: as §1

ETV1 = ETV1 (Homo sapiens, UniProt P50549 1-477); conditions: protein: recombinant; tags: N-terminal GST; dsDNA, one strand shown
ETV1, sequence (P50549 whole entry): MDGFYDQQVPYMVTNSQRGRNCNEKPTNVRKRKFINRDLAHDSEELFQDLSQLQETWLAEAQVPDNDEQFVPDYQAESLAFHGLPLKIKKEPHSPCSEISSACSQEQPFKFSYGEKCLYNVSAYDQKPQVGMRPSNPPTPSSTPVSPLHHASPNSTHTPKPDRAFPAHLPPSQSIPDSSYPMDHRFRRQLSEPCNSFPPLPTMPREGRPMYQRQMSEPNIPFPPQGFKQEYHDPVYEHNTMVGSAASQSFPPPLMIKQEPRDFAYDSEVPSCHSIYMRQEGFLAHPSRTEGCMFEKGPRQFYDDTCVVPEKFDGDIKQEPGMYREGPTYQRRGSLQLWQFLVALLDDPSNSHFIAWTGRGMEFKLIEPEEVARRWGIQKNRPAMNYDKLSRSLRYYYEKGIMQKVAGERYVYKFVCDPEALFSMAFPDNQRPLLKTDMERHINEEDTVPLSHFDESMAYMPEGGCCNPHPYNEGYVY
Summary of the method: as §1

In the case of ATGTCC, the binding signal (FLI1) is reported as 1.56 fold enrichment (6-mer frequency, TF over GST control), the binding signal (ELK1) is reported as 1.53 fold enrichment (6-mer frequency, TF over GST control) and the binding signal (GABPA) is reported as 1.54 fold enrichment (6-mer frequency, TF over GST control). For the same sequence, the binding signal (ERG) was 1.75 fold enrichment (6-mer frequency, TF over GST control), the binding signal (ELF1) was 1.58 fold enrichment (6-mer frequency, TF over GST control) and the binding signal (EHF) was 1.54 fold enrichment (6-mer frequency, TF over GST control). The binding signal (SPI1) was 1.35 fold enrichment (6-mer frequency, TF over GST control), the binding signal (SPIB) was 1.55 fold enrichment (6-mer frequency, TF over GST control) and the binding signal (ELK3) was 1.75 fold enrichment (6-mer frequency, TF over GST control). The binding signal (FEV) was 1.84 fold enrichment (6-mer frequency, TF over GST control), the binding signal (ETV5) was 1.62 fold enrichment (6-mer frequency, TF over GST control) and the binding signal (HSF1) was 1.03 fold enrichment (6-mer frequency, TF over GST control). The binding signal (SPIC) was 1.54 fold enrichment (6-mer frequency, TF over GST control), the binding signal (ELF4) was 1.51 fold enrichment (6-mer frequency, TF over GST control) and the binding signal (ELK4) was 1.57 fold enrichment (6-mer frequency, TF over GST control). The binding signal (ETV2) was 1.77 fold enrichment (6-mer frequency, TF over GST control), the binding signal (ELF3) was 1.85 fold enrichment (6-mer frequency, TF over GST control) and the binding signal (ETV1) was 1.66 fold enrichment (6-mer frequency, TF over GST control).
